Only some compounds are listed: those with a hit (about 2.4% of all), similar ones and a draw of the others.
Pol kappa inh-1: inhibitors of human DNA polymerase kappa. purified Pol kappa, fluorescent DNA synthesis assay, 10 min. Potency, µM (top dose mostly 107 µM), most hits filed as inhibitors. hit rate 0.53% among 400,000. AID 588579
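Readout: fluorescence, taken kinetically at 0 and 10 min. Conditions: 10 nM Pol kappa, 15 min RT compound preincubation, 50 nM substrate final. Controls: enzyme-free buffer wells.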
POLB inh: DNA polymerase beta (human) inhibition | P06746 | Pol beta primer extension/strand displacement, fluorescence kinetic | Potency, µM (titrated, usually from 114 µM), actives largely listed as inhibitors | hit rate 1.3% among 340,000 | AID 485314
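Curves were derived by four-parameter Hill fits of normalized qHTS data. The kinetic fluorescent primer-extension read was taken at 0 and 10 min after 50 nM substrate, following a 15 min room-temperature preincubation of 10 nM enzyme with compounds.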
POLI inh: blocks human DNA polymerase iota activity. Q9UNA4. Pol iota fluorescent replication assay, 10 min. Potency, µM (top dose mostly 115 µM), hits mostly inhibitors. hit rate 1% among 390,000. AID 588590
Target sequence (Q9UNA4 whole entry, looked up): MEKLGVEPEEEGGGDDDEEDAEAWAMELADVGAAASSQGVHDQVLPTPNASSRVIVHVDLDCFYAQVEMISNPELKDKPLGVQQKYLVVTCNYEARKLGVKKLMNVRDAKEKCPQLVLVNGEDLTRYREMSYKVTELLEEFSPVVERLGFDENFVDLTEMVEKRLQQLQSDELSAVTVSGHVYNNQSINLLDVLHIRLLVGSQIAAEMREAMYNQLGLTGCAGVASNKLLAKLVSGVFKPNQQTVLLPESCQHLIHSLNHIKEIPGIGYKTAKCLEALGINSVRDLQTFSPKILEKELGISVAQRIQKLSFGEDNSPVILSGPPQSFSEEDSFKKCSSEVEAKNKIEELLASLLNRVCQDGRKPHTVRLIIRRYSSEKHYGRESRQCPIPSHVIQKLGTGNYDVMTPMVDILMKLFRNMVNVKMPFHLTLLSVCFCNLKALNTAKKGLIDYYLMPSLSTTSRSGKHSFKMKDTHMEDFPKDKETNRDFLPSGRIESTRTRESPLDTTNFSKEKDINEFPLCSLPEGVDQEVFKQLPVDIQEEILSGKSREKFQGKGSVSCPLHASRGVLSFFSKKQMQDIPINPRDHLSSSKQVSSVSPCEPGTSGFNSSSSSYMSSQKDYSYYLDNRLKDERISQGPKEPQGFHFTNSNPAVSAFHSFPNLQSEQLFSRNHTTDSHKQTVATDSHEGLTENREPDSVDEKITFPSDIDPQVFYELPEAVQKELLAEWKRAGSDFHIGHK
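Fluorescent replication assay read twice, at 0 min and 10 min after adding 50 nM (final) substrate. Enzyme (10 nM) and compounds were first incubated 15 min at room temperature; enzyme-free buffer wells were negative controls.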
APE1 inh: blocks human APE1 abasic DNA cleavage; P27695; recombinant APE1, TAMRA/BHQ-2 abasic DNA cleavage fluorescence; Potency, µM (doses to about 65.8 µM), hits mostly inhibitors; hit rate 0.35% among 350,000; note: nearly all actives have a fitted effect of over 55% in size
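Quantitative HTS: incision of a TAMRA/BHQ-2 double-stranded substrate bearing a tetrahydrofuran abasic site by 0.75 nM APE1 raises fluorescence. Substrate 50 nM final, added after 15 min compound preincubation at room temperature; progress as third-minus-first kinetic read difference.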
GLS inhibitor: blocks human kidney-isoform glutaminase activity. Potency, µM (titrated, usually from 45.5 µM), actives largely listed as inhibitors. hit rate 0.21% among 410,000. GLS enzymatic activity, qHTS titration. O94925. AID 624170
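Compounds were pin-transferred onto hKGA, after which L-glutamine (1 mM solution) and a detection mix of glutamate oxidase, HRP and Amplex Red were added. Initial and 30 min RT fluorescence reads were collected.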
Pol eta inh-1: inhibitors of human DNA polymerase eta | Q9Y253 | Potency, µM (titrated, usually from 114 µM), actives largely listed as inhibitors | hit rate 1.2% among 390,000 | recombinant Pol eta, fluorescent DNA replication assay
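Fluorescent replication assay: 50 nM final substrate added after a 15 min room-temperature compound preincubation with 10 nM enzyme. Signal taken at 0 min and again at 10 min.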
Pol kappa inh-2: Pol kappa (human) inhibition, cherry-pick confirmation; shares compounds with Pol eta inh-1; purified Pol-kappa, fluorescent strand-displacement substrate; Potency, µM, most hits filed as inhibitors; hit rate 76% among 920
Pol eta inh-2: confirmation of human DNA polymerase eta inhibitors; Potency, µM, most hits filed as inhibitors; shares compounds with Pol eta inh-1; hit rate 64% among 2,600; Pol eta primer extension, TAMRA/BHQ fluorescence, 10 min
Each line names hits and unclear results; the compound was inactive in the other large screens (follow-up assays come after a bar, where shown). Calls come from the whole dose curve; as a rule, active = well fitted curve in the direction sought with a large enough effect; inconclusive = small, poorly fitted or top-dose-only effect, or another doubt; inactive = no such curve, though single readings can be large; an effect the other way counts as inactive or inconclusive.

CC(C)CC1=NN2C(=N)/C(=C\c3coc4ccccc4c3=O)C(=O)N=C2S1	Pol kappa inh-1 inconclusive, POLB inh 20µM, POLI inh inconclusive, Pol eta inh-1 20µM | Pol eta inh-2 75.7
Cc1ccc(CN(c2ccc(C(=O)NCc3cccnc3)cc2)S(C)(=O)=O)cc1	none
CC(C)(C)OC(=O)NCCCCC1=CC2=CC(=O)C(C)(O)C(=O)C2=CO1 (stereo unspecified)	Pol kappa inh-1 79µM, POLI inh 50µM, Pol eta inh-1 20µM (no result: POLB inh) | Pol eta inh-2 60
COc1ccc(/C=N\NC(=O)CNC(=O)C(c2ccccc2)c2ccccc2)cc1[N+](=O)[O-]	none
O=C(O)c1[nH]c2ccc(Cl)cc2c1CC(=O)N1CCN(C(=O)c2ccco2)CC1	Pol kappa inh-1 50.1µM, POLB inh 12.6µM, POLI inh inconclusive, Pol eta inh-1 7.08µM | Pol eta inh-2 30.1
O=C(O)C1=C[C@@H](c2ccccc2)C[C@@H](OCc2ccc(CO)cc2)O1	none
COc1ccc(/C=C/c2sc3ccccc3[n+]2CCCCI)cc1OC	POLI inh inconclusive (no result: POLB inh, APE1 inh, GLS inhibitor, Pol eta inh-1)
CCSC1=NSC2=NC(=O)/C(=C\c3coc4ccccc4c3=O)C(=N)N12	POLB inh 28.2µM, POLI inh inconclusive, Pol eta inh-1 20µM | Pol kappa inh-2 inconclusive
COC(=O)CSc1nc2c(cnn2-c2ccc(Cl)cc2)c(=O)[nH]1	POLI inh inconclusive
O=C(Nc1cccnc1Cl)c1ccc(=O)oc1	Pol kappa inh-1 45µM, POLB inh 13µM, POLI inh 22µM, APE1 inh 32µM, Pol eta inh-1 20µM | Pol eta inh-2 inconclusive
COc1cc(C2C(C#N)=C(N)OC3=C2C(=O)CC(C)(C)C3)cc2c1OCO2 (stereo unspecified)	Pol kappa inh-1 inconclusive, POLI inh 25.1µM, Pol eta inh-1 inconclusive (no result: POLB inh, APE1 inh) | Pol eta inh-2 inconclusive
O=C(O)/C(=C/c1ccco1)NC(=O)c1ccc(Br)o1	POLB inh inconclusive, POLI inh inconclusive, Pol eta inh-1 inconclusive | Pol eta inh-2 60
COc1cc(/C=C/C(=O)O)cc(S(=O)(=O)NC2CCCC2)c1OC	none
Cc1oc(/N=C/c2cccc3ccccc23)c(C#N)c1C	Pol kappa inh-1 inconclusive, POLI inh 22µM, Pol eta inh-1 25µM | Pol eta inh-2 48
Cc1ccc(S(=O)(=O)CCC(=O)OCC(=O)NCc2ccc(F)cc2)cc1	none (no result: Pol kappa inh-1, POLB inh, POLI inh, APE1 inh)
CC1CCC(NC(=O)c2ccc3c(c2)N(Cc2ccccc2F)C(=O)c2ccccc2S3(=O)=O)CC1 (stereo unspecified)	none (no result: APE1 inh)
Cc1ccc(-n2ncc(C(=O)NCc3ccccn3)c2C2CCN(C(=O)OC(C)(C)C)CC2)c(C)c1	none (no result: APE1 inh)
CC(C)n1cc(/C=C2\NC(=O)N(c3cccc(Cl)c3)C2=O)c2ccccc21	none
COC(=O)c1c(NC(=O)CCCC(=O)O)sc2c1CCC2	Pol eta inh-1 inconclusive | Pol eta inh-2 30
O=C(O)c1ccc2c(=O)n3cc(C(=O)c4ccccc4O)cc(Cl)c3nc2c1	POLB inh inconclusive, POLI inh inconclusive, GLS inhibitor inconclusive, Pol eta inh-1 8.91µM | Pol eta inh-2 12
c1ccc2c(Nc3nc(-c4ccncc4)nc4ccccc34)cccc2c1	none
O=C(O)c1cc(N/N=C/c2ccc3c(c2)OCO3)ccc1Cl	none
COc1cc(CCc2ccccc2)c(C(=O)O)c(O)c1C/C=C(/C)CCC=C(C)C	Pol kappa inh-1 79.4µM, POLI inh inconclusive, Pol eta inh-1 31.6µM (no result: POLB inh) | Pol kappa inh-2 inconclusive | Pol eta inh-2 84.9
O=C(Nc1nc(-c2ccco2)c(-c2ccco2)s1)c1cnccn1	Pol kappa inh-1 inconclusive, POLI inh 50µM, Pol eta inh-1 inconclusive (no result: POLB inh) | Pol eta inh-2 76
COc1ccc(C(=O)CSc2cc(C)[nH]c(=O)n2)cc1	Pol kappa inh-1 79.4µM, POLB inh 5.62µM, POLI inh inconclusive, Pol eta inh-1 20µM | Pol eta inh-2 inconclusive
O=C1N/C(=C/c2cccn2-c2ccccc2)C(=O)N1Cc1ccccc1F	none
CCN(CC)c1ccc(/C=C(\C#N)C(=O)NCc2ccco2)cc1	none (no result: Pol kappa inh-1, POLI inh, GLS inhibitor, Pol eta inh-1)
O=C(/C=C/c1ccccc1)N1CCN(Cc2cc(=O)n3nc(-c4ccccc4Cl)sc3n2)CC1	none (no result: APE1 inh)
O=C(/C=C/c1ccco1)NC(=S)Nc1ccccc1O	Pol kappa inh-1 inconclusive, POLB inh 22µM, POLI inh inconclusive | Pol eta inh-2 inconclusive
CC(C)C1Nc2ccc(C(=O)O)cc2C2C=CCC21 (stereo unspecified)	Pol kappa inh-1 inconclusive, POLB inh 13µM, POLI inh inconclusive, Pol eta inh-1 20µM | Pol eta inh-2 27
COc1ccc(/C=C/C(=O)O)cc1S(=O)(=O)NC1CCS(=O)(=O)C1 (stereo unspecified)	POLB inh inconclusive, POLI inh inconclusive, Pol eta inh-1 28.2µM | Pol kappa inh-2 67 | Pol eta inh-2 inconclusive
O=C(Nc1cccc(C(F)(F)F)c1)c1csc([C@@H]2C[C@H](O)[C@@H](CO)O2)n1	none (no result: Pol kappa inh-1, POLB inh, POLI inh, APE1 inh, Pol eta inh-1)
CCOc1cc(/C=C2\SC(=O)N(CC(=O)Nc3ccccc3F)C2=O)cc([N+](=O)[O-])c1O	POLI inh 11µM, Pol eta inh-1 inconclusive | Pol kappa inh-2 inconclusive
CC(C)NC(=O)Nc1cccc(Cl)c1	none
COc1ccc(-c2ccc(CN3C(C)C(=O)N(Cc4cn(CCC5OCCO5)nn4)CCS3(=O)=O)cc2)cc1 (stereo unspecified)	GLS inhibitor inconclusive, Pol eta inh-1 28.2µM (no result: Pol kappa inh-1, POLB inh, POLI inh, APE1 inh) | Pol kappa inh-2 inconclusive | Pol eta inh-2 inconclusive
Nc1c(C=C2C=CC(=O)C=C2)c(=O)nc2sc(CC(=O)N3CCOCC3)nn12	Pol eta inh-1 inconclusive | Pol eta inh-2 75.7
CC1=C(C#N)C(=O)NC(=O)/C1=C\c1ccc(-c2cc(C)c(C)cc2[N+](=O)[O-])o1	Pol kappa inh-1 inconclusive, POLB inh inconclusive, POLI inh inconclusive, GLS inhibitor 11.2µM, Pol eta inh-1 inconclusive | Pol kappa inh-2 inconclusive | Pol eta inh-2 inconclusive
CCC(C)NC(=O)c1cc(-c2ccc3c(c2)OCO3)on1 (stereo unspecified)	none
CCOc1cc(/C=C2\NC(=S)N(C)C2=O)ccc1OCc1ccc(C(=O)O)cc1	Pol eta inh-1 inconclusive
COc1ccc(-n2nc(C(=O)NCC(=O)N3CCN(Cc4ccccc4)CC3)c3ccccc3c2=O)c(OC)c1	none
O=C(CCC1CCCN(C(=O)c2cccnc2)C1)NCc1ccccc1F (stereo unspecified)	none
CN(CCC1CCOCC1)Cc1nc(Cc2ccccc2F)no1	none
